Data published in PubChem BioAssay (NCI).
The panel holds about 83,000 compounds, 20% with a hit somewhere; the sample as a whole holds those more often.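 In brief: 96-well plates, 48 h treatment, single concentration, percent growth endpoint.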 Activity calls are given as the source filed them. Rule for the calls: active = growth percent below 10; inactive = the rest.

Key:
Test in all cases: NCI-60 one-dose screen, 48 h (100 = growth as untreated, 0 = no growth, -100 = all killed)
Details in all cases: 10 µM unless noted
[1] = system: HCT-15 colon
[2] = system: HT29 colon
[3] = system: SNB-19 CNS
[4] = system: U251 CNS
[5] = system: PC-3 prostate
[6] = system: SK-MEL-5 melanoma
[7] = system: UACC-62 melanoma
[8] = system: LOX IMVI melanoma
[9] = system: SK-MEL-28 melanoma
[10] = system: SNB-75 CNS

Measured: growth

N/C(=N\C(N)=N\c1nc2ccccc2s1)c1ccnc(Cl)c1
inactive: [1] 29.9% | [2] 13.7% | [3] 39.4% | [4] 33.8% | [5] 37.9% | [6] 17.3% | [7] 33.9% | [8] 44.9% | [9] 62.2%

NS(=O)(=O)c1ccc(-n2ncc3c(NC4CCCCC4)ncnc32)cc1
inactive: [1] 86.4% | [2] 81.9% | [10] 113% | [4] 96.3% | [5] 92.9% | [6] 88.1% | [7] 97.2% | [8] 80.8% | [9] 98%

COc1ccc(C(=O)COc2ccc(/C=C3\Oc4ccc5ccccc5c4C3=O)cc2)cc1
inactive: [1] 126% | [2] 111% | [3] 85% | [4] 99.5% | [5] 81% | [6] 95.7% | [7] 95.9% | [8] 93.5% | [9] 105%

COc1ccc(OC)c2c1CCC1(C2)NC(=O)NC1=O (configuration not stated)
inactive: [1] 93.6% | [2] 104% | [10] 86.2% | [5] 94.8% | [7] 103% | [8] 100% | [9] 106%

COc1ccc(/C=C2\CCc3ccccc3C2=O)cc1
inactive: [1] 91.3% | [2] 80.4% | [10] 69.3% | [5] 82.1% | [6] 99.3% | [7] 83% | [8] 77.2% | [9] 84.9%

CCSc1nc(-c2ccc(F)cc2)c(C#N)c(=O)[nH]1
inactive: [1] 104% | [2] 106% | [10] 93.5% | [4] 107% | [5] 127% | [6] 101% | [7] 97.5% | [8] 95.4% | [9] 108%

O=C(CN1CCN(c2ccc(Cl)cc2)CC1)N1CCN(c2nnc(-c3ccccc3)c(-c3ccccc3)n2)CC1
active: [6] -9.45%
inactive: [1] 42.3% | [2] 29.2% | [3] 60% | [4] 45.8% | [5] 12.1% | [7] 53% | [8] 38.5% | [9] 83%

O=C(COc1cccc(/C=C2\Oc3ccc4ccccc4c3C2=O)c1)c1ccc(Cl)cc1
inactive: [1] 72.4% | [2] 103% | [10] 90.5% | [4] 61.5% | [5] 77.5% | [6] 89.3% | [7] 82.8% | [8] 10.6% | [9] 113%

CCOC(CNCc1cc(C)c2[nH]c3ccccc3c2c1C)OCC
inactive: [1] 80.7% | [2] 53.1% | [10] 73.6% | [4] 83.2% | [5] 58.6% | [6] 79.8% | [7] 77.9% | [8] 77.2% | [9] 97.3%

O=C(/C=C/c1ccc([N+](=O)[O-])cc1)c1ccc2c3c(cccc13)CC2
inactive: [1] 59.5% | [2] 77.2% | [3] 82.6% | [4] 13.7% | [5] 52.9% | [6] 97.8% | [7] 80.2% | [8] 67.6% | [9] 63.9%

Cc1ccc2nc(-c3ccc(N(C)C)c(Br)c3)cn2c1
inactive: [1] 33.9% | [2] 72.8% | [10] 103% | [4] 49.1% | [5] 53.7% | [7] 66.6% | [8] 56.3% | [9] 93.3%

COc1cccc2c1C(=O)c1c(O)c3c(c(O)c1C2=O)C[C@@](O)(C(C)=O)C[C@@H]3O[C@H]1C[C@H](N)[C@H](O)[C@H](C)O1
active: [1] 7.88% | [2] -13.5% | [3] 2.11% | [4] 0.281% | [5] -26.3% | [6] -100% | [7] -65.8% | [8] -35% | [9] -44.5%

O=C(CNC(=O)c1cccc2ccccc12)Nc1ccccc1Oc1cccc(O)c1
inactive: [1] 22.6% [5 µM] | [2] 14.8% [5 µM] | [3] 38% [5 µM] | [4] 14.3% [5 µM] | [5] 28.1% [5 µM] | [6] 26.4% [5 µM] | [7] 44.9% [5 µM] | [8] 33.4% [5 µM] | [9] 57.3% [5 µM]

O=C(Nc1ccccc1OC(=O)c1ccccc1)c1ccccc1
inactive: [1] 88.5% | [2] 51.9% | [3] 87.4% | [4] 47% | [5] 88.5% | [6] 97.4% | [7] 82.6% | [8] 60.1% | [9] 118%

COc1cc(/C=C/C(=O)C(C(=O)/C=C/c2ccc(OC(=O)CCNc3nnc(C)s3)c(OC)c2)C(=O)CCNc2nnc(C)s2)ccc1OC(=O)CCNc1nnc(C)s1
inactive: [3] 32.7% | [4] 11.1%
active: [1] -43.2% | [2] -69% | [5] -16.4% | [6] -22.6% | [7] -67.6% | [8] -68.7% | [9] -15.6%

CCN1CC2=C(Nc3nc(SC)[nH]c(=O)c3C2c2cc(OC)c(OC)c(OC)c2)/C(=C/c2cc(OC)c(OC)c(OC)c2)C1 (configuration not stated)
inactive: [1] 104% | [2] 99.1% | [3] 91.6% | [4] 83.8% | [5] 92.2% | [6] 88.6% | [7] 90.1% | [8] 91.1% | [9] 104%

C=CCNC(=O)/C(=C/c1cccc([N+](=O)[O-])c1)NC(=O)c1ccccc1
inactive: [1] 87.5% | [2] 113% | [3] 91.2% | [4] 96.8% | [5] 94.7% | [6] 97.9% | [7] 95.3% | [8] 93.4% | [9] 119%

COc1ccc(OC)c(CCn2cncc2-c2c[nH]c3cc(Br)ccc23)c1
active: [6] -75.8%
inactive: [1] 25.1% | [2] 10.2% | [3] 50.1% | [4] 34.9% | [7] 36.8% | [8] 37% | [9] 57.5%
